This passage reports INHIBITION results from ChEMBL document CHEMBL4513216, “Probing the Open Global Health Chemical Diversity Library for Multistage-Active Starting Points for Next-Generation Antimalarials” (ACS Infect Dis, 2020).

Hit rate of the full screen: of about 68,000 compounds, about 2,700 (4%) showed an effect of 50% or more. The sample as a whole holds a higher share of strong results than the screen did.

For the experiment, the system named is Plasmodium berghei. Put plainly: Screen against P. berghei liver stage (PbLuc), transformed with Luciferase, at 2uM. The class given is functional, HepG2. The following applies: tested at 2 uM.
With `CN(Cc1ncc(-c2ccccc2)o1)C1CCCN(c2cccnn2)C1` (stereo not drawn), the INHIBITION is recorded as -4.81%.

As for `CCS(=O)(=O)N1CCc2c(CN(C)Cc3ccco3)cncc2C1`, the INHIBITION is -21.1%.

Take `COc1ccccc1OCCC(=O)NCc1ncc(C)c(OC)c1C`: the INHIBITION came out at 40.51%.

As to `CCCc1cnc(C)nc1NCCc1nc(C)cc(=O)[nH]1`, the INHIBITION is reported as 20.14%.

`OCc1ccc(-c2c(-c3ccccc3)ncn2CCN2CCOCC2)o1`: the INHIBITION is reported as -23.34%.

As for `CC(C)c1nccn1C1CCCN(C(=O)c2ccc3c(c2)COC3)C1` (stereo not drawn), the INHIBITION is given as 54.28%.

Take `CNC(=O)c1csc(-c2cccnc2)n1`: the INHIBITION was 30.63%.

Turning to `O=C(CO)N1CCCC2(CCN(c3ccsc3)C2=O)C1` (stereo not drawn), the INHIBITION is 55.21%.

As for `Cn1cc(Cl)c(C(=O)N2CCC(N3CCc4ccccc4C3)CC2)n1`, the INHIBITION is 18.63%.

Turning to `O=c1[nH]c2nc(N3CCCC3)ncc2c(=O)n1-c1cccc(F)c1`, the INHIBITION was 22.51%.

For the compound `O=C(Cc1ccccc1F)N1C[C@@H]2COC[C@]2(COc2cccnc2)C1`, the INHIBITION is reported as -2.44%.

`COC(=O)c1c(C(F)(F)F)cnc(OC)c1Cl`: the INHIBITION came to 53.54%.

On to `CC(=O)Nc1nc(C(=O)N2CCCC(n3nc(C)nc3C)C2)cs1` (stereo not drawn), for which the INHIBITION is given as 9.17%.

With `O=C(O)c1c(-c2cncnc2)ncc2c1CCN(Cc1cccnc1)C2`, the INHIBITION is given as 11.98%.

On to `COCc1nc(C2CC2)nn1-c1ccccc1Cl`, for which the INHIBITION stood at 72.05%.

Turning to `c1csc(CN2Cc3[nH]nc(COCC4CC4)c3C2)c1`, the INHIBITION was 58.98%.

Regarding `C[C@]1(O)CCN(Cc2ncccc2F)C[C@@H]1Oc1ccccc1`, the INHIBITION is on record as 51.99%.

For `COc1ccc(C2SCC(=O)Nc3n[nH]cc32)c(OC)c1OC` (stereo not drawn), the INHIBITION is on record as 2.66%.

In the case of `CC(C)CN1CCc2[nH]cnc2C12CCN(C(=O)c1ccnn1C)CC2`, the INHIBITION amounted to 29.19%.

Turning to `Cc1nc(C(=O)N2CCOC(Cc3ccc(F)cc3)C2)co1` (stereo not drawn), the INHIBITION amounted to 51.45%.

In the case of `CC(C)(C)C(=O)NCCC(=O)NS(=O)(=O)c1cccc(C#N)c1`, the INHIBITION is reported as -49%.

Turning to `CCn1ccc2cc(NC(=O)CC3CCCO3)ccc21` (stereo not drawn), the INHIBITION amounted to -73.93%.

For `Cc1ccc(Cn2cc(C)c(N)n2)cc1`, the INHIBITION is -20.05%.

With `O=C(NCC(F)(F)F)C1CCCN(Cc2ccno2)C1` (stereo not drawn), the INHIBITION was 20.32%.

As to `Cn1nccc1C(=O)N1CCN(C(=O)C2CC2)[C@@H]2CS(=O)(=O)C[C@@H]21`, the INHIBITION is reported as 17.73%.

As for `CCN(Cc1nnnn1C1CC1)c1cc(C)ccc1C`, the INHIBITION is 55.43%.

As for `CCCn1nc(C2CCNCC2)n(Cc2ccccc2)c1=O`, the INHIBITION was 26.92%.

As to `CN(C)C(c1ccccn1)C1CCC(CNC(=O)CC2CCCC2)CC1` (stereo not drawn), the INHIBITION was 0.64%.

Consider `O=C(c1cc(COc2ccc3c(c2)OCO3)[nH]n1)N1CCSCC1`, for which the INHIBITION was found to be 14.46%.

As to `CCc1cc(CN2CCCCC2c2ccc(F)cc2)on1` (stereo not drawn), the INHIBITION is -19.3%.

Consider `COc1ccc(OCc2cc(C(=O)N3C[C@@H](C)O[C@@H](C)C3)n[nH]2)c(Cl)c1`, for which the INHIBITION was 21.29%.

In the case of `Fc1cccc(CN2CCOC3(COCCN(CC4CC4)C3)C2)c1` (stereo not drawn), the INHIBITION was determined as 3.11%.

Take `CNc1nc(N2CCN(Cc3ccsc3)C(CCO)C2)nc2c1CCC2` (stereo not drawn): the INHIBITION is given as 35.43%.

Consider `Cc1nc(CNC(=O)C(C)Oc2ccccc2F)no1` (stereo not drawn), for which the INHIBITION was -8.04%.

`CCc1nnc2n1CCN(Cc1csc(NC(C)=O)n1)C2`: the INHIBITION stood at -5.09%.

With `Cn1c(CC(=O)O)c(Sc2ccccc2)c2ccccc21`, the INHIBITION came to 52.89%.

On to `c1csc(N2CCN(c3ncnc4sccc34)CC2)n1`, for which the INHIBITION came to 16.93%.

As to `O=C(c1ccco1)N1CCC2(CCC(=O)N2Cc2cccc(F)c2)CC1`, the INHIBITION is 33.16%.

Take `Cc1nc(CN2CCCN(CC(=O)N(C)CCC#N)CC2)no1`: the INHIBITION was -14.14%.

`COCCN1CCN(Cc2csc(-c3cnn(C)c3)n2)CC1`: the INHIBITION amounted to -20.82%.

Turning to `CC(C)(C)c1noc(CCCC(=O)NCC2CCS(=O)(=O)C2)n1` (stereo not drawn), the INHIBITION stood at -12.82%.

For the compound `O=C(NCc1ccccc1)[C@H]1C[C@H]2CN(S(=O)(=O)C3CC3)C[C@@H]1O2`, the INHIBITION is reported as 14.94%.

For `CN(C)CCN1CCO[C@@H]2CN(C(=O)Cc3ccsc3)CC[C@@H]2C1`, the INHIBITION is -19.51%.

Consider `Cc1ccc(-c2nc(CN3CCC(C(=O)N(C)C)CC3)cs2)o1`, for which the INHIBITION is on record as 27.91%.

As to `CN(C)C(=O)N1CCN(c2ccc3ccc(C(=O)NC4CC4)cn23)CC1`, the INHIBITION was found to be 23.26%.

As for `COc1ncccc1C(=O)N1CCn2c(COCC3CC3)cnc2C1C` (stereo not drawn), the INHIBITION is 30.38%.

For the compound `COCCN1CC2(CCCN(C(=O)NCc3ccccc3)C2)CCC1=O` (stereo not drawn), the INHIBITION was found to be 13.53%.

`CN1CCN(C(=O)[C@H]2C[C@H]3[C@H](CCN3Cc3nccs3)O2)CC1`: the INHIBITION is 37.54%.

Turning to `CC(=O)NC(Cc1c[nH]c2cc(F)ccc12)C(=O)Nc1cnn(C)c1` (stereo not drawn), the INHIBITION turned out to be 11.32%.

In the case of `CCCN(Cc1cccc(OCCO)c1)Cc1ccccc1OC`, the INHIBITION was -135.42%.

Take `CC(C)c1cc(C2CCCN2C(=O)CN2C(=O)OC(C)(C)C2=O)no1` (stereo not drawn): the INHIBITION worked out at 64.74%.

With `CCn1ccnc1CN1CCNCC1C` (stereo not drawn), the INHIBITION was -47.18%.

On to `CCn1nc(C)c(NC(=O)CN2CCN(C(C)=O)CC2)c1C`, for which the INHIBITION came out at 53.77%.

In the case of `Cn1c2ccccc2c2ncn(CCN3CCOCC3)c(=O)c21`, the INHIBITION is 61.75%.

Consider `Cc1cccc(OCCNC(=O)C(C)S(=O)(=O)c2ccccn2)c1` (stereo not drawn), for which the INHIBITION is given as -27.59%.

For the compound `CCc1nnsc1C(=O)NCCc1nnc2n1CCC2`, the INHIBITION stood at -8.74%.

Turning to `c1ccc(COC[C@@H]2CCC[C@]23CN(Cc2nccs2)CCO3)nc1`, the INHIBITION is recorded as 17.24%.

On to `Cc1cc(O)n(-c2ccccc2Cl)c(=O)c1C#N`, for which the INHIBITION worked out at 3.1%.

Take `Cc1nc(CN2C(=O)COC3(CCN(CC4CC4)CC3)C2C)cs1` (stereo not drawn): the INHIBITION was 35.26%.

On to `CNC(=O)N1CC[C@@H]2CN(Cc3cccnc3)S(=O)(=O)[C@@H]2CC1`, for which the INHIBITION was determined as -23.02%.

As for `CCN1CCCC(O)(CNCc2ccc3c(c2)OCO3)C1` (stereo not drawn), the INHIBITION is recorded as 35.84%.

Take `CC(C)CNC(=O)CN1CCCC(c2ccc(C(=O)O)cc2)C1` (stereo not drawn): the INHIBITION worked out at 50.67%.

In the case of `CCOC(C)c1noc(CN(C)C(=O)c2cc3ccccn3c2)n1` (stereo not drawn), the INHIBITION is given as 52.08%.

Take `CN(CCOCC1CC1)C(=O)Nc1ccc([S+](C)[O-])cc1` (stereo not drawn): the INHIBITION is on record as -88.39%.

`CN1C(=O)C2(CCNCC2)c2cc(F)ccc21`: the INHIBITION is 37.75%.

As for `CCCn1nccc1NC(=O)CN1CCn2c(nnc2C2CC2)C1`, the INHIBITION was 9.36%.

In the case of `CC(NCc1ccsc1)c1ccc(OCc2nccn2C)cc1` (stereo not drawn), the INHIBITION is 24.05%.

For `Cc1noc(CCNS(=O)(=O)N2CCCC2c2ccco2)n1` (stereo not drawn), the INHIBITION amounted to 51.76%.
